# According to PubChem BioAssay AID2253 (Southern Research Specialized Biocontainment Screening …, 2010):
# The whole screen tested about 2,200 compounds, of which about 1,300 (59%) were called active. How the calls were made is not given here. So high a share suggests a set chosen from earlier hits. These entries were drawn from the full list. Measured potencies and affinities stand elsewhere.
# Assay: human monocytic cell viability reduction – S. typhimurium screen hits, cytotoxicity control for Salmonella PhoP regulon inhibitors, dose response (AID 2253)
# Conditions: THP-1 viability, CellTiter-Glo luminescence, 72 h; series mostly up to 50 µM; viability: at the top concentration
row,Compound,viability
1,Cc1ccc(OCC(=O)N2CCN(S(=O)(=O)c3ccccc3)CC2)c([N+](=O)[O-])n1,106% (inactive)
2,CCOC(=O)C(/C=C(\C#N)C(=O)OCC)=C(/N)N1CCN(c2c(C)cccc2C)CC1,82.1% (inactive)
3,Cc1ccccc1NC(=S)N(CCCN1CCOCC1)Cc1ccccn1,113% (inactive)
4,Brc1ccc2nc3c(n2c1)CCCC3,81.3% [at 25 µM] (inactive)
5,CCCCn1c(NCCO)nc2ccccc21,96.2% (inactive)
6,Nc1ccc(C(=O)OCc2nc3ccccc3[nH]2)cc1,87.7% (inactive)
7,COc1c(F)c(F)cc2c(=O)c(C(=O)O)cn(C3CC3)c12,96.7% (inactive)
8,O=C(Cn1nc(C(F)(F)F)c2c1CCCCC2)N1CCOCC1,98.2% (inactive)
9,CCCNC(=O)COC(=O)CCC(=O)c1ccc(F)cc1,92.6% (inactive)
10,O=C(c1cc2ncc(Br)cn2n1)N1CCOCC1,99.4% (inactive)
11,C(=N\N1CCN(C2c3ccccc3-c3ccccc32)CC1)/c1cccs1,94.6% (inactive)
12,CCn1cc(C(=O)O)c(=O)c2cnc(N3CCN(C(=S)NC(=O)c4ccc(Cl)cc4)CC3)nc21,81% (inactive)
13,CCOc1ccc(-c2noc(CCCC(N)=O)n2)cc1OC,102% (inactive)
14,COc1c(N2C[C@@H]3CCCN[C@@H]3C2)c(F)cc2c(=O)c(C(=O)O)cn(C3CC3)c12,96.6% (inactive)
15,N/C(=N\OC(=O)Cc1ccc(Cl)cc1)c1cccnc1,112% (inactive)
16,COc1cccc(N=Cc2c[nH][nH]c2=O)c1,82.5% (inactive)
17,Cc1cc2ncn(C3CC(=O)N(Cc4ccc(N5CCCC5=O)cc4)C3=O)c2cc1C (stereo not drawn),102% (inactive)
18,CC(NC(=O)C1(C)CC1(Br)Br)C(C)(C)C (stereo not drawn),97.6% (inactive)
19,CN1/C(=C/C2CC(=O)N(c3cccc4ccccc34)C2=O)C(C)(C)c2ccccc21 (stereo not drawn),86.7% (inactive)
20,Cc1ccc(NC(=O)CCN2CCc3ccccc3C2)cc1,83.3% (inactive)
21,O=C(OCCN1C(=O)c2ccccc2C1=O)c1ccc(S(=O)(=O)N2CCCCCC2)cc1,106% (inactive)
22,C/C(=N\NC(=O)c1c(Cl)c(C)nn1C)c1cccc(NC(=O)COc2ccc(Cl)cc2)c1,90.3% (inactive)
23,CCCCCC(=O)Nc1ccc2ccccc2c1,94% (inactive)
24,O=S(=O)(NCc1ccccc1)c1cccc(S(=O)(=O)N2CCOCC2)c1,84.2% (inactive)
25,O=C(Nc1ccc2oc(-c3ccc(Cl)c(Cl)c3)nc2c1)c1ncn[nH]1,90.1% (inactive)

row,Compound,viability
1,Nc1nc(N)nc(-c2ccccc2)n1,99.9% (inactive)
2,Nc1cc(N)cc(-c2nc3ccccc3[nH]2)c1,90.1% (inactive)
3,O=C(O)CCc1nn2c3ccccc3n(CCN3CCCCC3)c2nc1=O,101% (inactive)
4,COc1ccc(OCCSc2nnc(-c3ccc(OC)cc3)n2N)cc1,105% (inactive)
5,C=CCn1c(SCCOc2ccc(OC)cc2)nnc1C(C)NC(=O)c1ccc(OC)cc1 (stereo not drawn),81.2% (inactive)
6,COC(=O)c1ccc(COC(=O)c2ccccn2)cc1,103% (inactive)
7,CC(O)c1ccc(OCCN(C)c2ccccn2)cc1 (stereo not drawn),80.3% (inactive)
8,COc1cc(NC(=O)CSc2nnnn2Cc2ccc3c(c2)OCO3)cc(OC)c1,82.7% (inactive)
9,Cc1ccc(-n2ncc3c(N4CCN(c5ccccc5)CC4)ncnc32)c(C)c1,83.1% (inactive)
10,c1ccc(-c2cnn3nnnc3n2)cc1,92.2% (inactive)
11,CCc1c(C)c2cc(Cl)c(O)c(CN(C)C)c2oc1=O,101% (inactive)
12,O=C(CCN1C(=O)c2ccccc2S1(=O)=O)Nc1ccc2c(c1)OCCO2,84.7% (inactive)
13,CC(=O)c1c(N2CCN(C(=O)C3CCCO3)CC2)nc(=S)n(-c2ccccc2)c1C (stereo not drawn),98.6% (inactive)
14,O=C(Nc1ccc(F)cc1)c1ccccc1F,81.9% (inactive)
15,O=C(CCN1C(=O)COc2ccccc21)NCCN1CCOCC1,107% (inactive)
16,COc1ccc(CCNC(=O)c2ccc(CN3CCOCC3)cc2)cc1,102% (inactive)
17,CC1(C)CC(=O)C(/C=N/c2ncccc2C(=O)O)=C(O)C1,91% (inactive)
18,O=C(NC(CO)C(O)c1ccc([N+](=O)[O-])cc1)C(Cl)Cl (stereo not drawn),83.4% (inactive)
19,Cc1cc(-c2csc(N)n2)c(C)n1C,103% (inactive)
20,Cc1ccc(-n2c(C)cc(-c3csc(N)n3)c2C)cc1,96.6% (inactive)
21,Cc1ccccc1NC(=O)c1ccc(-n2cncn2)nc1,92.5% (inactive)
22,O=C1C(c2ccc(F)cc2)N(Cc2ccc3c(c2)OCO3)C(=O)CN1C1CCCCCC1 (stereo not drawn),93% (inactive)
23,Nc1ccc(Nc2ccccc2)c(Cl)c1,92.2% (inactive)
24,C/C(=N\n1nnnc1Nc1ccccc1)c1ccc(N)cc1,93.7% (inactive)
25,CCn1cc(C(=O)O)c(=O)c2cc(F)c(N3CCN(C(=S)NC(=O)c4ccccc4Cl)CC3)cc21,98.7% (inactive)

row,Compound,viability
1,CSCCC(NC(=O)c1cccc(C)c1)C(=O)OCC(=O)NC(=O)c1cccn1C (stereo not drawn),94.9% (inactive)
2,COc1ccc(Cl)cc1-c1nc(SCC(N)=O)n[nH]1,91.2% (inactive)
3,COC(=O)c1sccc1NC(=O)c1cccnc1,94.4% (inactive)
4,CC(=O)Nc1ccc(OC(=O)c2cccnc2)cc1,81.9% (inactive)
5,Cc1cc(-c2csc(NC(=O)c3ccc(S(=O)(=O)N(C)C)cc3)n2)c(C)n1-c1ccccc1,106% (inactive)
6,CC(=O)Nc1ccc(C(=O)Nc2nc(-c3cc(C)n(Cc4ccccc4)c3C)cs2)cc1,98% (inactive)
7,O=C(/C=C/c1ccco1)N/C(=C\c1ccccc1)C(=O)NCCc1nc2ccccc2[nH]1,81.4% (inactive)
8,Cc1ccc2c(CN3CCC(C)CC3)cc(=O)oc2c1,94.1% (inactive)
9,N#Cc1nc(-c2ccco2)oc1NCCCN1CCOCC1,108% (inactive)
10,N#CC1=C(N)SC(N)=C(C#N)C1c1ccc([N+](=O)[O-])cc1,101% (inactive)
11,CC1CCCCN1CCNS(=O)(=O)c1ccc2c(c1)oc(=O)n2C (stereo not drawn),100% (inactive)
12,Cn1nnnc1SCC(=O)NC1CCCCC1,88% (inactive)
13,CC1(C)CC(=O)C2=C(C1)N(Cc1ccccc1)C(=O)C2(O)C(F)(F)F (stereo not drawn),93.4% (inactive)
14,C/C(=N/Nc1nc(-c2ccc(Cl)cc2)cs1)c1cccs1,86.8% [at 12.5 µM] (inactive)
15,CCc1c(C)c2cc(Cl)c(O)c(CN3CCCCC3)c2oc1=O,100% (inactive)
16,O=C(CCc1ccccc1)Nc1nc2ccc(S(=O)(=O)N3CCOCC3)cc2s1,85.6% [at 25 µM] (inactive)
17,O=C(NCc1cn2ccsc2n1)Nc1ccc(Cl)cc1,81.7% (inactive)
18,COc1ccccc1CNc1nc2nc(C)c(C)c(=O)n2[nH]1,95.3% (inactive)
19,O=C(c1cnsn1)N1CCN(c2ccccc2)CC1,81.3% (inactive)
20,O=C1CC(c2ccccc2)n2nc(NC(=O)c3ccccc3)nc2N1 (stereo not drawn),89.1% (inactive)
21,Cc1nc(N2CCN(c3ccccc3)CC2)nc2c1C(=O)CC(C)C2 (stereo not drawn),91.5% (inactive)
22,CCC(CC)NC(=O)COC(=O)c1ccc(OCC(=O)Nc2ccccc2OC)c(OC)c1,89.9% (inactive)
23,Cc1ccc(CNC(=O)Nc2cccs2)cc1,92.3% (inactive)
